Screening results: PubChem, National Center for Advancing Translational Sciences (NCATS)
Tau FP inhib: tau fibrillization inhibition (FP); P10636; K18 P301L tau heparin fibrillization, Alexa594 FP, 6 h; Potency, µM (highest dose often 57.7 µM), without a hit: at the top dose activity, negative = inhibition, hits mostly inhibitors; hit rate 0.39% among 280,000; AID 1468; further: on the % scale 0 is the no-effect control and ±100 the full control effect; nearly all actives have a fitted effect of over 55% in size
Target sequence (P10636 561-689 P618L limits assumed): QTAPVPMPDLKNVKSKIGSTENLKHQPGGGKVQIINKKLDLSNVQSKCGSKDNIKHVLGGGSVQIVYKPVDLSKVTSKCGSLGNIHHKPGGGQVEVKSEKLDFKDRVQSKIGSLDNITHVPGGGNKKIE
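K18 P301L tau (15 uM unlabeled/0.24 uM Alexa 594-labeled, final) + compound + heparin 20 uM final; 100 mM NaOAc pH 7; 6 hr 37 C; ThT 30 uM final added, 1 hr RT; FP ex 555/em 632 nm.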
Tau fluor counter: counter-screen for tau fibril formation inhibitors. hit rate 0.93% among 280,000. Potency, µM (highest dose often 57.7 µM), without a hit: at the highest dose activity change, negative = decrease. AID 1463. tau K18 P301L Alexa594 fluorescence, heparin fibrillization; further: on the % scale 0 is the no-effect control and ±100 the full control effect; nearly all actives have a fitted effect of over 55% in size
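Human tau K18 P301L (15 uM unlabeled, 0.24 uM Alexa 594-labeled) in 100 mM sodium acetate pH 7 with 20 uM heparin, 6 hr at 37 C. ThT 30 uM added, 1 hr ambient; Alexa 594 FP and total fluorescence read at 555/632 nm.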
HTT aggregate: mutant huntingtin aggregation inhibition; PC12 HttQ103-GFP aggregates, Acumen cytometry, 40 h; Potency, µM (doses to about 46.1 µM), inactives show top-dose activity change, negative = inhibition, most hits filed as inhibitors; hit rate 1.1% among 220,000; further: on the % scale 0 is the no-effect control and ±100 the full control effect; nearly all actives have a fitted effect of over 60% in size
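Ecdysone-promoter PC12 model expressing HTT exon 1 Q103 fused to GFP, induced by tebufenozide at 100 nM final. Compounds titrated; aggregates sized 1–25 µm scored on a 488 nm laser cytometer.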
Tau fibril ThT: tau fibrillization inhibition (ThT binding); recombinant tau K18 P301L, heparin-induced fibrillization, ThT fluorescence; P10636; AID 1460; hit rate 2.1% among 270,000; Potency, µM (titrated, usually from 57.4 µM), for inactives: top-dose activity, negative = inhibition, hits mostly inhibitors; further: on the % scale 0 is the no-effect control and ±100 the full control effect; nearly all actives have a fitted effect of over 55% in size
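Using a mix of unlabeled (15 uM) and Alexa 594-labeled (0.24 uM) tau K18 P301L, heparin-triggered fibrillization over 6 hr at 37 C was scored by ThT fluorescence.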
HTT ATP protect: Huntington cell model cytoprotection by ATP luminescence. PC12 HTT-Q103 induced, cytoprotection, ATP luminescence, 40 h. Potency, µM (series often up to 56.4 µM), for the others: cytoprotection (ATP increase), hits mostly activators. hit rate 0.14% among 230,000; further: % of control where 0% means no effect; nearly all actives have a fitted effect of over 45% in size
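PC12 cells with ecdysone-inducible HTT exon 1 Q103-GFP, induced with 100 nM tebufenozide and co-treated with library compounds in a dose series (1536-well, 1500 cells/well). Cytoprotection read as ATP content by ATPlite luminescence.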
* hit, by the source's call; [ ] = another dose, or the depositor's remark. A selection: hits, their analogues and other compounds. The true share with any hit is near 3.7%. The call rests on the fitted dose curve; in most records, active means well fitted curve in the direction sought with a large enough effect; inconclusive means small, poorly fitted or top-dose-only effect, or another doubt; inactive means no such curve, though single readings can be large; an effect the other way counts as inactive or inconclusive. Potency means the concentration at half of the fitted maximal effect.

For O=C(CSc1nc2ccccc2s1)Nc1ccc(Cl)c(C(=O)O)c1 the results were Tau FP inhib -3%, Tau fluor counter -12%, HTT aggregate 1% and Tau fibril ThT -10%.
NC(C(=O)O)C(O)c1ccc(O)c(O)c1 (stereo not given) was read as HTT aggregate -14% and HTT ATP protect -81%.
Screening Cc1nn(-c2ccccc2)c2sc(C(=O)Nc3cccc(Br)c3)cc12 returned Tau FP inhib 7.9µM*, Tau fluor counter inconclusive and Tau fibril ThT inconclusive.
`O=[N+]([O-])c1ccc(N/N=C\c2cccn2-c2ccccc2)nc1` gave Tau FP inhib 16%, Tau fluor counter 16µM*[quencher], HTT aggregate inconclusive, Tau fibril ThT 7.1µM* and HTT ATP protect 2%.
`C/C(=N\Nc1nc(-c2ccccc2O)nc2ccccc12)c1ccccc1` gave Tau FP inhib -3%, Tau fluor counter inconclusive, HTT aggregate -3%[9.22 µM], Tau fibril ThT -8% and HTT ATP protect 1%[10 µM].
`CC1CCC(C(=O)NC(C(=O)OCC(=O)c2ccc(Br)cc2)C(C)C)CC1` (stereo not given) gave Tau FP inhib -3%, Tau fluor counter -1% and Tau fibril ThT 5%.
For CCCC(=O)N(c1ccc2oc(=O)sc2c1)S(=O)(=O)c1cccs1 the results were Tau FP inhib inconclusive, Tau fluor counter -23%, HTT aggregate 7%, Tau fibril ThT 32µM* and HTT ATP protect inconclusive.
For CC(=O)CC1OC(=O)C(Br)=C1NCc1ccccc1 (stereo not given) the results were Tau FP inhib inconclusive, Tau fluor counter -19%, HTT aggregate inconclusive, Tau fibril ThT 8.9µM* and HTT ATP protect -142%.
Cc1cc2nc3ccc(=[N+](C)C)cc-3sc2cc1N was read as Tau FP inhib 8.9µM*, Tau fluor counter inconclusive, HTT aggregate -37%[9.22 µM], Tau fibril ThT 1.1µM* and HTT ATP protect -35%[10 µM].
`O=C(Nc1nc2ccc(S(=O)(=O)N3CCCCC3)cc2s1)c1ccncc1` gave Tau FP inhib -1%, Tau fluor counter inconclusive, HTT aggregate 3.5µM*, Tau fibril ThT 0% and HTT ATP protect -10%[10 µM].
Screening O=C(O)CCc1nnc(SCC(=O)Nc2cccc(C(F)(F)F)c2)[nH]c1=O returned Tau FP inhib 6%, Tau fluor counter 2%, HTT aggregate -5%, Tau fibril ThT -1% and HTT ATP protect -1%.
Cc1nc2ccc(Cc3ccc4nc(C)[nH]c4c3)cc2[nH]1 was read as Tau FP inhib -8%, Tau fluor counter -2%, HTT aggregate -19%, Tau fibril ThT -5% and HTT ATP protect 19%[1.9 µM].
For CCOC(=O)c1ccc(N=c2ssnc2Cl)cc1 the results were Tau FP inhib inconclusive, Tau fluor counter -18%, HTT aggregate inconclusive, Tau fibril ThT 28µM* and HTT ATP protect 26%.
O=C(O)[C@@H]1[C@@H]2C[C@H]([C@@H](Br)[C@H]2N2C(=O)CCC2=O)[C@@H]1C(=O)O was read as HTT ATP protect -4%[10 µM].
`COc1cccc(CC2(CO)CCCN(S(=O)(=O)N(C)C)C2)c1` (stereo not given) gave Tau FP inhib -4%, Tau fluor counter -7%, HTT aggregate 4%[9.22 µM], Tau fibril ThT -6% and HTT ATP protect 4%[10 µM].
CC(=O)c1ccc(Sc2nnc(C)s2)c([N+](=O)[O-])c1 was read as Tau FP inhib -7%, Tau fluor counter 9%[2.34 µM], HTT aggregate 16%[9.22 µM], Tau fibril ThT 5% and HTT ATP protect 31%[10 µM].
`O=C(O)CCCC[C@@H]1SC[C@H]2NC(=O)N[C@H]12` gave HTT ATP protect -27%.
`COc1ccc(CCNc2ncnc3c2c(-c2ccccc2)cn3-c2cccc(Cl)c2)cc1OC` gave Tau FP inhib -6%, Tau fluor counter -10% and Tau fibril ThT -4%.
`O=C(O)c1cncc(C(=O)O)c1` gave HTT ATP protect -2%[10 µM].
Screening CCOC(=O)C1=C(C)OC(N)=C(C#N)C1c1ccc(C)o1 (stereo not given) returned Tau FP inhib -2%, Tau fluor counter -9%, HTT aggregate 24%, Tau fibril ThT -12% and HTT ATP protect 2%.
Screening Cc1ccc(S(=O)(=O)c2[nH]c(-c3ccccc3)nc2SCC(=O)O)cc1 returned Tau FP inhib -1%, Tau fluor counter 1% and Tau fibril ThT 4%.
Screening Oc1c(Br)cc(Br)cc1C=Nc1ccc2c(c1)OCO2 returned Tau FP inhib inconclusive, Tau fluor counter -7%, HTT aggregate -10%, Tau fibril ThT 20µM* and HTT ATP protect inconclusive.
`Cc1noc(NC(=O)Nc2ccccc2F)c1C#N` gave HTT ATP protect 2%[10 µM].
`O=C(O)/C=C/c1ccc2noc(-c3ccccc3)c2c1` gave Tau FP inhib 2%, Tau fluor counter -2%, HTT aggregate 4µM*, Tau fibril ThT -17% and HTT ATP protect -24%.
Nc1ccc(C(=O)N/N=C\c2cc(N=Nc3cccc4ccccc34)ccc2O)cc1 was read as Tau FP inhib 13%, Tau fluor counter inconclusive, HTT aggregate inconclusive, Tau fibril ThT 3.2µM* and HTT ATP protect -51%.
`O=[N+]([O-])c1cccnc1N1CCC(c2cc(-c3ccc(Cl)cc3)n[nH]2)CC1` gave Tau FP inhib -8%, Tau fluor counter inconclusive, HTT aggregate 6%[9.22 µM], Tau fibril ThT 7.9µM* and HTT ATP protect -75%.
O=[N+]([O-])c1ccc(Sc2ncccn2)c([N+](=O)[O-])c1 was read as Tau FP inhib inconclusive, Tau fluor counter 6.3µM*[quencher], HTT aggregate 3%[9.22 µM], Tau fibril ThT 13µM* and HTT ATP protect -13%[10 µM].
For O=C(Nc1cccnc1)Nc1ccc(Br)cc1Cl the results were Tau FP inhib -13%, Tau fluor counter -8%, HTT aggregate inconclusive, Tau fibril ThT 17% and HTT ATP protect -6%[0.074 µM].
Screening O=[N+]([O-])c1ccc(-c2cnc(SC(c3ccccc3)c3ccccc3)[nH]2)cc1 returned Tau FP inhib inconclusive, Tau fluor counter 4µM*[quencher], HTT aggregate -6%, Tau fibril ThT inconclusive and HTT ATP protect 1%[10 µM].
For Fc1cccc(NC(=S)NCc2ccc(Cl)cc2)c1 the results were Tau FP inhib -13%, Tau fluor counter -26%, HTT aggregate -26% and Tau fibril ThT 7%.
CC(C)n1c(=O)[nH]c2ccccc21 was read as Tau FP inhib 4%, Tau fluor counter 1%, HTT aggregate -4%, Tau fibril ThT -5% and HTT ATP protect -10%.
`CCn1cc(C(=O)NCCc2ccc(OC)c(OC)c2)c(=O)c2cc(S(=O)(=O)N3CCc4ccccc4C3)ccc21` gave Tau FP inhib -2%, Tau fluor counter -28% and Tau fibril ThT -9%.
